# The supplement of paper PMC3334620
# In all, about 33,000 sequences were measured (“E-score (-0.5 to 0.5)”: median about -0.013, highest 2% from about 0.3 on). Shown is part of a subset that was picked to be rich in the highest values.
# Target: T1, Msn1 (UniProt P22148)
# T1 sequence: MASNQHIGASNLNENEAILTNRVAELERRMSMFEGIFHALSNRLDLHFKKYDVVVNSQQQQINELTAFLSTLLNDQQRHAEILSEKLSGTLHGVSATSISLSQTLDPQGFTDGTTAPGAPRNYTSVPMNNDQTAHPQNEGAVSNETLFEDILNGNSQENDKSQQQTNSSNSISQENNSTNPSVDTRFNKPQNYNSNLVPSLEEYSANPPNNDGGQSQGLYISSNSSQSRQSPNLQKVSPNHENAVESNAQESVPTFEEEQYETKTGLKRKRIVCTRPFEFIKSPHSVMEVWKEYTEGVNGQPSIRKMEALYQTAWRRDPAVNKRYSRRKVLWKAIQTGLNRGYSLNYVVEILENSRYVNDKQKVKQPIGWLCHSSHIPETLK
# Test: PBM E-score (8-mer binding enrichment) (E-score (-0.5 to 0.5)); higher = stronger / more preferred TF binding
# Details: protein concentration: 200 nM; construct: GST-full length
# Method in brief: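 Yeast transcription factors carrying a GST tag, as full-length proteins or DNA-binding domains, were produced by PURExpress in vitro transcription/translation. About 100-200 nM protein was applied to universal all-10-mer Agilent arrays, double-stranded by primer extension on fresh or once-stripped slides. Bound protein was detected with fluorescent anti-GST, and scans were normalised with masliner. The Universal PBM Analysis Suite gave each ungapped eight-base word, pooled with its reverse complement, an E-score, a modified Wilcoxon-Mann-Whitney statistic.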
row,Sequence,PBM E-score
1,AAGTCCTA,0.409
2,CCGGACAG,0.227
3,GCCTACAA,-0.0308
4,CACATGAC,-0.0252
5,ATATGACC,-0.0751
6,CCGTGTCC,0.413
7,CGGGACAC,0.376
8,TGCACACA,0.0221
9,CGGACATC,0.387
10,CTGGGACC,-0.269
11,CGACATCC,0.0825
12,GGATCATA,-0.0918
13,CAAAGACC,-0.0488
14,CACAATTA,0.128
15,CCTATGTA,-0.0586
16,ATTAGTCA,0.0896
17,ACAAATCT,0.308
18,GACAAATC,0.473
19,ATCGTCCA,-0.0991
20,AATTGTAT,0.155
21,AGTACCAA,0.175
22,CTTCAGGC,-0.0893
23,GCAGACAC,0.203
24,GTTCGAGA,0.11

row,Sequence,PBM E-score
1,CCAGCCCC,-0.304
2,CCATTTTA,0.259
3,GGGACACA,0.449
4,ACTAGCGA,0.0418
5,ATGAGACA,0.358
6,GACAATTA,0.426
7,ACATATTA,0.351
8,ATGTCACA,0.363
9,ACGACCTA,-0.0056
10,ACGTACAA,0.234
11,ACGATGTA,0.00548
12,AATATTAA,0.318
13,GTGAGGCA,-0.0279
14,GCATGCCC,0.101
15,ATGGACAT,0.484
16,CATTGCAC,0.0641
17,AGAATGTG,-0.172
18,GCAGGATA,-0.224
19,TCAGGAGA,-0.0143
20,GGAAAGAC,-0.0443
21,CTCGGTAC,0.0483
22,AGAAGAGC,-0.0669
23,TCTTGTCA,0.238
24,TACCGGGA,0.148

row,Sequence,PBM E-score
1,CAAAGGGC,-0.0864
2,CGGTAGTC,-0.00298
3,AAATACCA,-0.0306
4,AGGACGTC,0.177
5,GATGGAGC,-0.185
6,ACAGGACG,0.0345
7,TACAGAGA,-0.0201
8,CGCTACCG,0.00385
9,CGGCTCTA,-0.00727
10,GCTTGTCA,0.209
11,ATGTCAGG,0.158
12,CTCCAGTA,0.057
13,GGGTCCAA,-0.104
14,ATGGGTAA,0.0578
15,CTTTGTGC,0.058
16,CTTGGGTC,-0.123
17,GAATTGTA,0.151
18,CAGAGGAC,0.0901
19,CCAAGGGC,-0.126
20,CCATAGAG,0.0389
21,CGTCACAA,0.137
22,AGAGGAGG,-0.382
23,GAGACACA,0.272
24,ACAAAGTC,0.236

row,Sequence,PBM E-score
1,GGGGCCAC,-0.325
2,AAGGGCGG,-0.21
3,AGAGGACA,0.353
4,AGAGACAT,0.43
5,AATTTCCT,0.0244
6,CAATGTCC,0.47
7,ACAGCGTG,0.0507
8,ACTTATAA,0.333
9,ATGTCCGA,0.475
10,ACAGTCGA,-0.0747
11,CGACAATA,0.334
12,GTGCTGAA,-0.191
13,ATCGCAAC,-0.0713
14,ACCTTCTG,-0.0438
15,GTCAGGAA,0.0369
16,AACTAGAA,0.062
17,ATTCGTCG,0.0922
18,GGTCTGAA,0.0803
19,TAATGTAA,0.114
20,ACAAAATG,0.312
21,GGTGAGAC,0.0221
22,AGAGCTCT,-0.265
23,ATCCTAGA,-0.0654
24,GTGTCCTA,0.468

row,Sequence,PBM E-score
1,AGGATGTC,0.398
2,ATACCTAG,-0.0479
3,AACAGAGT,0.128
4,AAGGACGA,0.0414
5,CCGTTGCA,0.0113
6,CTTGAGAC,0.0475
7,CGTTTCAG,0.176
8,TGTCATAA,0.397
9,AATCGATG,0.144
10,ACATGACA,0.297
11,CTATGACC,-0.0237
12,AGTGGACG,0.212
13,CAAGATGG,-0.0978
14,CTGTCCAC,0.184
15,GCACCCAC,-0.091
16,CATGTGTC,0.298
17,AGACATAC,0.327
18,ATATCTGG,0.045
19,AATTAGTC,0.272
20,AGGGACAA,0.487
21,TACATACA,0.207
22,CGGGGACG,-0.152
23,TCGACGAA,0.118
24,CTGTCACC,-0.0649

row,Sequence,PBM E-score
1,CCTCGTTC,-0.202
2,GTGATCTA,0.00906
3,ACGTGCCT,-0.148
4,ATGCAGGC,-0.112
5,AAATGTAG,-0.0386
6,ATTGAACA,0.124
7,CCTGCTAC,0.017
8,ATGTCGTG,0.337
9,ACTATACC,0.0929
10,CGAAGACA,0.259
11,ATCACGAC,0.117
12,ATCGTGCG,0.306
13,CGGACACC,0.112
14,ATGGACCA,0.114
15,CGGACTTA,0.215
16,CCTGTTGA,-0.00042
17,TCACCCCA,0.108
18,CGCTCTAC,-0.0195
19,GGAATAAA,0.119
20,AATTGTCT,0.406
21,GTCCGGAA,0.368
22,CGTTTGTC,0.44
23,CCTTGCGA,0.028
